Sm TGR inh: inhibitors of Schistosoma mansoni thioredoxin glutathione reductase; Q962Y6; AID 485364; 3% of 360,000 active; purified TGR, DTNB reduction, TNB absorbance 405 nm; Potency, µM (top dose mostly 114 µM), without a hit: at the top dose activity change, negative = inhibition, usual class: inhibitors; further: potency means the concentration at half of the fitted maximal effect; on the % scale 0 is the no-effect control and ±100 the full control effect; nearly all actives have a fitted effect of over 60% in size
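First, TGR (20 nM dispensed) and NADPH were mixed with compound. Second, a 15 min room-temperature incubation followed. Third, further NADPH and then DTNB were added to start the reaction. Finally, TNB absorbance was monitored kinetically.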
Pf growth 48h: P. falciparum growth inhibition at 48 hours (one generation). P. falciparum luciferase growth in erythrocytes, 48 h. Potency, µM (doses to about 28.7 µM), inactives show top-dose activity change, negative = inhibition, most hits filed as inhibitors. 5.9% of 310,000 active; further: potency means the concentration at half of the fitted maximal effect; on the % scale 0 is the no-effect control and ±100 the full control effect
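A one-generation exposure of luciferase-tagged malaria parasites in RPMI 1640/Albumax erythrocyte culture, 37 C and 5% CO2. Inhibition is inferred from decreased luminescence after adding detection reagent.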
SARS PLP yeast: inhibitors of SARS-CoV papain-like protease in yeast. S. cerevisiae expressing SARS-CoV PLpro, growth rescue. Potency, µM (titrated, usually from 32.9 µM), inactives show at the highest dose activity, positive = growth rescue, most hits filed as activators. 0.19% of 330,000 active. AID 485353; calls by dose curve; further: potency means the concentration at half of the fitted maximal effect; 0% is about no effect; nearly all actives have a fitted effect of over 55% in size
Pf growth 96h: inhibits malaria parasite growth, 96 h. AID 504834. Potency, µM (titrated, usually from 28.7 µM), inactives show top-dose activity change, negative = inhibition, usual class: inhibitors. P. falciparum luciferase reporter growth, 96 h. 6.9% of 320,000 active; further: potency means the concentration at half of the fitted maximal effect; on the % scale 0 is the no-effect control and ±100 the full control effect
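Delayed-death screen, second-generation endpoint: infected erythrocytes, 2% hematocrit, 0.05% parasitemia final; 96 hours at 37 C, 5% CO2; luciferase detection reagent; luminescence decrease equals reduced growth.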
HCMV antiviral: inhibitors of human cytomegalovirus; HFF cells, HCMV-luciferase reporter, 72 h; active compounds read low; activity change, negative = inhibition, % at 57.5 µM; 4.5% of 410,000 active; AID 1259415; in the data active means activity change below about -60%; inconclusive means no clear call, values can overlap the other calls; inactive means above about -39%; further: on the % scale 0 is the no-effect control and ±100 the full control effect
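Screen run at 2 compound doses on HFFs infected with reporter HCMV, MOI 1 PFU/cell. Luciferase activity from cell lysates at 72 h post infection gave inhibition relative to buffer-only and Salinomycin wells.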
HCV inhibitor: inhibitors of hepatitis C virus infection. Huh7.5.1 HCVcc-Cre infection, luciferase reporter, 44 h. Potency, µM (highest dose often 41.8 µM), for the others: at the highest dose activity change, negative = inhibition, usual class: inhibitors. 3.4% of 340,000 active; further: potency means the concentration at half of the fitted maximal effect; on the % scale 0 is the no-effect control and ±100 the full control effect
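After 44 h co-culture of compound, cells and HCVcc-Cre (~0.5 moi), substrate is added for 15 min at room temperature and luciferase measured over 15 sec. Cells were seeded at 1,000/well and pre-cultured 4 h.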
* = called active by the depositor; [ ] = dose if it differs, or a comment. Hits are enriched below; roughly 15% of the tested compounds scored in any of these assays. Unless noted, the call rests on the fitted dose curve; in most records, active means well fitted curve in the direction sought with a large enough effect; inconclusive means small, poorly fitted or top-dose-only effect, or another doubt; inactive means no such curve, though single readings can be large; an effect the other way counts as inactive or inconclusive.

CCN(CC)S(=O)(=O)c1cc(NC(=O)Cc2ccc(S(=O)(=O)N3CCOCC3)s2)ccc1Cl was read as HCMV antiviral -99* and HCV inhibitor 10µM*.
`CC1CCC(NC(=O)COC(=O)c2ccco2)CC1` (stereo not drawn) gave Sm TGR inh -16%, Pf growth 48h -18%, SARS PLP yeast -2%, Pf growth 96h 5%, HCMV antiviral -6 and HCV inhibitor 7%.
For CN(C)S(=O)(=O)c1cccc(NC(=O)CCc2nc3cc(S(=O)(=O)N4CCOCC4)ccc3n2C)c1 the results were Sm TGR inh 5%, Pf growth 48h inconclusive, SARS PLP yeast 1%, Pf growth 96h inconclusive, HCMV antiviral -30 and HCV inhibitor 1%[8.37 µM].
For CC(=O)N[C@@H]1C(O[C@H]2O[C@H](C(=O)O)C(O)[C@H](O)[C@H]2O)[C@H](O)[C@@H](CO)O[C@H]1O[C@@H]1C(C(=O)O)O[C@@H](O[C@H]2[C@H](O)[C@@H](CO)OC(O)[C@@H]2NC(C)=O)[C@H](O)[C@H]1O (stereo partly drawn) the results were Pf growth 48h 2% and Pf growth 96h 1.7µM*.
C/C=C/c1ccc(OCCCCOc2ccccc2C(C)=O)c(OC)c1 was read as Sm TGR inh 2%, Pf growth 48h inconclusive, SARS PLP yeast -8%, Pf growth 96h inconclusive, HCMV antiviral inconclusive and HCV inhibitor 6%.
Screening CNc1ccc(C2(O)C(=O)c3ccccc3C2=O)cc1 returned Sm TGR inh 0%, Pf growth 48h 0%, SARS PLP yeast 15%, Pf growth 96h 11%, HCMV antiviral -6 and HCV inhibitor 4%.
For COc1ccccc1NC(=O)CSc1nc(-c2cccc(Cl)c2)nc2c1Cc1c(CO)cnc(C)c1O2 the results were Sm TGR inh 20µM* and HCMV antiviral -9.
For CCCCc1ccc(NC(=S)NCc2cccs2)cc1 the results were Sm TGR inh 4%, Pf growth 48h 2%, SARS PLP yeast -5%, Pf growth 96h 29%, HCMV antiviral -80* and HCV inhibitor -29%.
For O=C(Nc1ccc(Br)cc1)c1ccccc1CC[N+](=O)[O-] the results were Sm TGR inh -6%, Pf growth 48h inconclusive, SARS PLP yeast 5%, Pf growth 96h -9%, HCMV antiviral -12 and HCV inhibitor inconclusive.
`COc1ccc(CCNc2nc(N3CCOCC3)nc(N3CCOCC3)n2)cc1OC` gave Sm TGR inh -1%, Pf growth 48h -14%, SARS PLP yeast -1%, Pf growth 96h 9%, HCMV antiviral 52 and HCV inhibitor inconclusive.
Screening CC(C)(C)c1ccc(S(=O)(=O)c2cnc(SCC(=O)Nc3ccc4c(c3)OCCO4)[nH]c2=O)cc1 returned Sm TGR inh -5% and HCMV antiviral 25.
`O=[N+]([O-])c1ccc(NCc2ccc3c(c2)OCO3)cc1` gave Sm TGR inh 5%, Pf growth 48h 54%, SARS PLP yeast -2%, Pf growth 96h inconclusive, HCMV antiviral 11 and HCV inhibitor inconclusive.
`CNC(=O)Nc1ccc2snnc2c1` gave Sm TGR inh -5%, SARS PLP yeast -12%, Pf growth 96h 12µM*, HCMV antiviral 8 and HCV inhibitor 1%.
`Cc1cc(C)cc(NC(=O)[C@H](NC(=O)[C@@H]2Cc3ccccc3CN2)c2ccccc2)c1` gave Sm TGR inh -1%, Pf growth 48h inconclusive, SARS PLP yeast -4%, Pf growth 96h inconclusive and HCV inhibitor -20%.
CSc1cccc(NC(=S)N(CCCN2CCCC2)Cc2cccn2Cc2ccc(Cl)cc2)c1 was read as Sm TGR inh 4%, Pf growth 48h inconclusive, SARS PLP yeast 0%, Pf growth 96h -18%, HCMV antiviral inconclusive and HCV inhibitor inconclusive.
O=C1CSc2ccc(C(=O)N3CCCCC3)cc2N1 was read as HCMV antiviral -68*.
